# Reference: publication PMC11006913
# Tests used:
# Assay in all cases: PBM; 200 nM protein, PBS
# Conditions in all cases: dsDNA, one strand shown
# [1] = molecular target: HESX1 (Homo sapiens, UniProt Q9UBX0 95-180, R165K)
# [2] = molecular target: HOXB4 (Homo sapiens, UniProt P17483 148-234)
# [3] = molecular target: SHOX (Homo sapiens, UniProt O15266 103-189)
# [4] = molecular target: HESX1 (Homo sapiens, UniProt Q9UBX0 95-180)
# [5] = molecular target: HOXA4 (Homo sapiens, UniProt Q00056 201-287, R217L)
# [6] = molecular target: HOXB4 (Homo sapiens, UniProt P17483 148-234, V174I)
# [7] = molecular target: MSX2 (Homo sapiens, UniProt P35548 130-214, R199I)
# [8] = molecular target: ALX3 (Homo sapiens, UniProt O95076 139-225, N203Q)
# [9] = molecular target: SHOX (Homo sapiens, UniProt O15266 103-189, R173C)
# [10] = molecular target: ALX3 (Homo sapiens, UniProt O95076 139-225)
# [11] = molecular target: PROP1 (Homo sapiens, UniProt O75360 56-141)
# [12] = molecular target: HESX1 (Homo sapiens, UniProt Q9UBX0 95-180, R109Q)
# [13] = molecular target: PROP1 (Homo sapiens, UniProt O75360 56-141, R99H)
# [14] = molecular target: ALX3 (Homo sapiens, UniProt O95076 139-225, L168Q)
# [15] = molecular target: HESX1 (Homo sapiens, UniProt Q9UBX0 95-180, P111T)
# [16] = molecular target: ALX3 (Homo sapiens, UniProt O95076 139-225, L168V)
# [17] = molecular target: PROP1 (Homo sapiens, UniProt O75360 56-141, F88S)
# [18] = molecular target: MSX2 (Homo sapiens, UniProt P35548 130-214, F161Y)
# [19] = molecular target: HESX1 (Homo sapiens, UniProt Q9UBX0 95-180, F115L)
# [20] = molecular target: ALX3 (Homo sapiens, UniProt O95076 139-225, N203S)
# Chain of ALX3 (Homo sapiens, UniProt O95076 139-225, N203S) (O95076 139-225 N203S): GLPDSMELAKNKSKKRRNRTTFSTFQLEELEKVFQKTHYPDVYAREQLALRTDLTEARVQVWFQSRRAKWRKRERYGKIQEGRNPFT
# Chain of PROP1 (Homo sapiens, UniProt O75360 56-141) (O75360 56-141): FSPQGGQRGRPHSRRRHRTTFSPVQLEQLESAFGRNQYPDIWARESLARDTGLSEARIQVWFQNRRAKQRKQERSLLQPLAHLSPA
# Chain of HOXB4 (Homo sapiens, UniProt P17483 148-234, V174I) (P17483 148-234 V174I): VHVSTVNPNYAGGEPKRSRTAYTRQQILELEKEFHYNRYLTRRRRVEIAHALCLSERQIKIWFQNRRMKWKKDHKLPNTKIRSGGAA
# Chain of HOXA4 (Q00056 201-287 R217L): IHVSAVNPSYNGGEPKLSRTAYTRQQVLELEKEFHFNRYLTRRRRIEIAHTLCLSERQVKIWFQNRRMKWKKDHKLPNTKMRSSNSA
# Chain of MSX2 (Homo sapiens, UniProt P35548 130-214, F161Y) (P35548 130-214 F161Y): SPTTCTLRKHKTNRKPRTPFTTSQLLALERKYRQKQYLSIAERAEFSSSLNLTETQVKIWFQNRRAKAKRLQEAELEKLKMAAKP
# Chain of HESX1 (Homo sapiens, UniProt Q9UBX0 95-180, P111T) (Q9UBX0 95-180 P111T): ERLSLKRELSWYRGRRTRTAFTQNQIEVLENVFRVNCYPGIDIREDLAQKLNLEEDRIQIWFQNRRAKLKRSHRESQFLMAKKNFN
# Chain of PROP1 (Homo sapiens, UniProt O75360 56-141, R99H) (O75360 56-141 R99H): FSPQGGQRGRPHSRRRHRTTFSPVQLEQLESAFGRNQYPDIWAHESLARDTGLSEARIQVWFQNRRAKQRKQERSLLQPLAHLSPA
# Chain of SHOX (Homo sapiens, UniProt O15266 103-189) (O15266 103-189): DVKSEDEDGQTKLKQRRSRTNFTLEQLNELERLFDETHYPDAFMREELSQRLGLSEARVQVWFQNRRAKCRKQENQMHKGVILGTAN
# Chain of ALX3 (Homo sapiens, UniProt O95076 139-225) (O95076 139-225): as the sequence (O95076 139-225 N203S) above, with S65N counted along it
# Chain of HESX1 (Homo sapiens, UniProt Q9UBX0 95-180, R165K) (Q9UBX0 95-180 R165K): as the sequence (Q9UBX0 95-180 P111T) above, with T17P, R71K counted along it
# Chain of ALX3 (Homo sapiens, UniProt O95076 139-225, L168V) (O95076 139-225 L168V): as the sequence (O95076 139-225 N203S) above, with L30V, S65N counted along it
# Chain of HOXB4 (Homo sapiens, UniProt P17483 148-234) (P17483 148-234): as the sequence (P17483 148-234 V174I) above, with I27V counted along it
# Chain of SHOX (Homo sapiens, UniProt O15266 103-189, R173C) (O15266 103-189 R173C): as the sequence (O15266 103-189) above, with R71C counted along it
# Chain of ALX3 (Homo sapiens, UniProt O95076 139-225, L168Q) (O95076 139-225 L168Q): as the sequence (O95076 139-225 N203S) above, with L30Q, S65N counted along it
# Chain of MSX2 (Homo sapiens, UniProt P35548 130-214, R199I) (P35548 130-214 R199I): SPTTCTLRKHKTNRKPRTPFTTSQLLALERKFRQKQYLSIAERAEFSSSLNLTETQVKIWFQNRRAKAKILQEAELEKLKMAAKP
# Chain of HESX1 (Homo sapiens, UniProt Q9UBX0 95-180, F115L) (Q9UBX0 95-180 F115L): as the sequence (Q9UBX0 95-180 P111T) above, with T17P, F21L counted along it
# Chain of HESX1 (Homo sapiens, UniProt Q9UBX0 95-180, R109Q) (Q9UBX0 95-180 R109Q): as the sequence (Q9UBX0 95-180 P111T) above, with R15Q, T17P counted along it
# Chain of HESX1 (Homo sapiens, UniProt Q9UBX0 95-180) (Q9UBX0 95-180): as the sequence (Q9UBX0 95-180 P111T) above, with T17P counted along it
# Chain of PROP1 (Homo sapiens, UniProt O75360 56-141, F88S) (O75360 56-141 F88S): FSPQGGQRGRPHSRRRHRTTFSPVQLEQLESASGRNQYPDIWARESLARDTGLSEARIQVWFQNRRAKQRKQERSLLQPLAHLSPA
# Chain of ALX3 (Homo sapiens, UniProt O95076 139-225, N203Q) (O95076 139-225 N203Q): as the sequence (O95076 139-225 N203S) above, with S65Q counted along it
Sequence,binding signal [1],binding signal [2],binding signal [3],binding signal [4],binding signal [5],binding signal [6],binding signal [7],binding signal [8],binding signal [9],binding signal [10],binding signal [11],binding signal [12],binding signal [13],binding signal [14],binding signal [15],binding signal [16],binding signal [17],binding signal [18],binding signal [19],binding signal [20]
ATTAATTG,"13 upbm affinity estimate (log intensity, higher = more binding, comparable within an allelic series)","13.4 upbm affinity estimate (log intensity, higher = more binding, comparable within an allelic series)","12.3 upbm affinity estimate (log intensity, higher = more binding, comparable within an allelic series)","12.9 upbm affinity estimate (log intensity, higher = more binding, comparable within an allelic series)","12.5 upbm affinity estimate (log intensity, higher = more binding, comparable within an allelic series)","14.2 upbm affinity estimate (log intensity, higher = more binding, comparable within an allelic series)","13.1 upbm affinity estimate (log intensity, higher = more binding, comparable within an allelic series)","8.48 upbm affinity estimate (log intensity, higher = more binding, comparable within an allelic series)","9.84 upbm affinity estimate (log intensity, higher = more binding, comparable within an allelic series)","12.7 upbm affinity estimate (log intensity, higher = more binding, comparable within an allelic series)","11.7 upbm affinity estimate (log intensity, higher = more binding, comparable within an allelic series)","9.92 upbm affinity estimate (log intensity, higher = more binding, comparable within an allelic series)","12 upbm affinity estimate (log intensity, higher = more binding, comparable within an allelic series)","11 upbm affinity estimate (log intensity, higher = more binding, comparable within an allelic series)","11.6 upbm affinity estimate (log intensity, higher = more binding, comparable within an allelic series)","10.5 upbm affinity estimate (log intensity, higher = more binding, comparable within an allelic series)","8 upbm affinity estimate (log intensity, higher = more binding, comparable within an allelic series)","13.7 upbm affinity estimate (log intensity, higher = more binding, comparable within an allelic series)","8.15 upbm affinity estimate (log intensity, higher = more binding, comparable within an allelic series)","8.67 upbm affinity estimate (log intensity, higher = more binding, comparable within an allelic series)"
ATTAATTA,"14 upbm affinity estimate (log intensity, higher = more binding, comparable within an allelic series)","13.7 upbm affinity estimate (log intensity, higher = more binding, comparable within an allelic series)","13.3 upbm affinity estimate (log intensity, higher = more binding, comparable within an allelic series)","13.8 upbm affinity estimate (log intensity, higher = more binding, comparable within an allelic series)","13.4 upbm affinity estimate (log intensity, higher = more binding, comparable within an allelic series)","14.4 upbm affinity estimate (log intensity, higher = more binding, comparable within an allelic series)","13.4 upbm affinity estimate (log intensity, higher = more binding, comparable within an allelic series)","8.67 upbm affinity estimate (log intensity, higher = more binding, comparable within an allelic series)","10.8 upbm affinity estimate (log intensity, higher = more binding, comparable within an allelic series)","13.2 upbm affinity estimate (log intensity, higher = more binding, comparable within an allelic series)","12.3 upbm affinity estimate (log intensity, higher = more binding, comparable within an allelic series)","11 upbm affinity estimate (log intensity, higher = more binding, comparable within an allelic series)","12.5 upbm affinity estimate (log intensity, higher = more binding, comparable within an allelic series)","11.6 upbm affinity estimate (log intensity, higher = more binding, comparable within an allelic series)","12.5 upbm affinity estimate (log intensity, higher = more binding, comparable within an allelic series)","11.5 upbm affinity estimate (log intensity, higher = more binding, comparable within an allelic series)","8.37 upbm affinity estimate (log intensity, higher = more binding, comparable within an allelic series)","13.8 upbm affinity estimate (log intensity, higher = more binding, comparable within an allelic series)","8.72 upbm affinity estimate (log intensity, higher = more binding, comparable within an allelic series)","8.88 upbm affinity estimate (log intensity, higher = more binding, comparable within an allelic series)"
